We go through five compounds from PubChem BioAssay.

A short description of assay [1]: yeast TOR pathway RPL19A-GFP modulators, primary screen, cell-based, S. cerevisiae, multiplex flow cytometry (AID 1862; in the data active = percent of DMSO control GFP below about 86%;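 also: lower values mimic rapamycin by blocking the RPL19A rise seen in DMSO cells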). The conditions noted are these: S. cerevisiae RPL19A-GFP strain, flow cytometry fluorescence, 3 h; at 10 µM; stronger effect = lower value. On the technique in general: A flow cytometer gives signals particle by particle.
Assay [2] can be described thus: modulators of MEP2-GFP levels in yeast, primary screen, S. cerevisiae, multiplex flow cytometry (AID 1867;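 active = GFP response, as percent of the DMSO control, above the screen-wide mean plus 3 SD, about 139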;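 also: median GFP channel fluorescence of barcode-gated MEP2-GFP cells measured by flow cytometry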). The conditions noted are these: S. cerevisiae MEP2-GFP strain, 3 h, at 10 µM, stronger effect = higher value, 100% means same as DMSO wells.
A short description of assay [3]: modulators of CIT2-GFP expression in yeast, primary screen, S. cerevisiae, GFP fusion, multiplex flow cytometry (AID 1870;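 active = percent response above a set limit, the screen-wide mean plus 3 SD, cut at about 130% in these data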;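 also: barcoded CIT2-GFP strain pooled with four other GFP strains with rapamycin as positive control; median GFP fluorescence per well over plate mean of DMSO wells so 100% = DMSO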). The conditions noted are these: 3 h, at 10 µM, stronger effect = higher value.
Assay [4] can be described thus: modulators of LAP4-GFP expression in yeast, primary screen, S. cerevisiae, multiplex flow cytometry (AID 1873;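 active = GFP signal, as percent of the solvent control, above the screen mean plus 3 SD, about 149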). To be noted: 3 h, at 10 µM, stronger effect = higher value.
The nature of assay [5]: modulators of AGP1-GFP expression in yeast TOR pathway, primary screen, cell-based, multiplex flow cytometry, S. cerevisiae (AID 1887;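 active = GFP signal above the screen-wide mean plus 3 SD, that is over about 124.5% of the solvent control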;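 also: AGP1-GFP fusion strain of S. cerevisiae within a five-strain barcoded multiplex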). The conditions noted are these: 3 h, at 10 µM, stronger effect = higher value.
A short description of assay [6]: inhibitors of CD8+ T cell-vesicle binding, pilot screen, LFA-1/ICAM-1 modulator project, MLPCN validation set, flow cytometry (AID 2523;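 active = response below a set limit, under 55% cells CD8-positive and vesicle-bound, and CD8 cells' 90th-percentile brightness under 279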;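 as to vesicle binding response: mean PE anti-B7-1 fluorescence of CD8+ cells relative to row control; 100% = QL9-loaded vesicles with DMSO vehicle in the same plate row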). The conditions noted are these: 2C mouse CD8+ T cells, at 7 µM, stronger effect = lower value; double positive events: measured here: CD8+/vesicle+ event percentage.
Assay [7] deals with Integrin beta-1 (Homo sapiens) + Integrin alpha-4 (Homo sapiens) (UniProt P13612+P05556). In words: inhibition of HUTS-21 binding to VLA-4, pilot screen, VLA-4 allosteric modulator project, U937 cells, HUTS-21 mAb, flow cytometry, validation set (AID 2674;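 active = inhibition above 50%, about 3 SD of the validation set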;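 also: antibody binding induced by the VLA-4 ligand LDV present at three times its Kd; 0% = LDV ligand with antibody and no compound and 100% = antibody without LDV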). The conditions noted are these: HUTS-21 LIBS mAb binding, at 6.7 µM, stronger effect = higher value, binding induced by LDV ligand.
Sequence of Integrin beta-1 (Homo sapiens) + Integrin alpha-4 (Homo sapiens) (P05556 whole entry, looked up): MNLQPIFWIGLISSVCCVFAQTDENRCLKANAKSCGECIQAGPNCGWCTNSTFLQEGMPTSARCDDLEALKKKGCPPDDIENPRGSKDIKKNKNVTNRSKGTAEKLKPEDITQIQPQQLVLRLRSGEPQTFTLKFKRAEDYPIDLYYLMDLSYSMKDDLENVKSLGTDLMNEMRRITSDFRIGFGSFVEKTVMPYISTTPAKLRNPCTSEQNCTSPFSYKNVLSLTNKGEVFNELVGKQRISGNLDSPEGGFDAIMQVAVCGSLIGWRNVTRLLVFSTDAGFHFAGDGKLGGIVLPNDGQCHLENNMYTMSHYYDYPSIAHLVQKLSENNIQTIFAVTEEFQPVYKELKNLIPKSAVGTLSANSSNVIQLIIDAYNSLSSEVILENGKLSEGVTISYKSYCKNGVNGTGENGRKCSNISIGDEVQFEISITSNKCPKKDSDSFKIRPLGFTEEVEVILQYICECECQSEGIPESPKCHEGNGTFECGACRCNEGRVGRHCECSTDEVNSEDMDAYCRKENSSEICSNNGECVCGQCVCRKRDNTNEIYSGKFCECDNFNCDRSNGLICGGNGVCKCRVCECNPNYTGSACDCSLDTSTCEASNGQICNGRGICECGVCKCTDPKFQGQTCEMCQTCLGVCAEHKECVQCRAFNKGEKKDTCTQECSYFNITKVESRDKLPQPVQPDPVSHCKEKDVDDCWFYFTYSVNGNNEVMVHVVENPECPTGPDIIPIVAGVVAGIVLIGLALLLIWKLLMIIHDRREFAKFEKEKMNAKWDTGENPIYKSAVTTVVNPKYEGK
Sequence of Integrin beta-1 (Homo sapiens) + Integrin alpha-4 (Homo sapiens) (P13612 whole entry, looked up): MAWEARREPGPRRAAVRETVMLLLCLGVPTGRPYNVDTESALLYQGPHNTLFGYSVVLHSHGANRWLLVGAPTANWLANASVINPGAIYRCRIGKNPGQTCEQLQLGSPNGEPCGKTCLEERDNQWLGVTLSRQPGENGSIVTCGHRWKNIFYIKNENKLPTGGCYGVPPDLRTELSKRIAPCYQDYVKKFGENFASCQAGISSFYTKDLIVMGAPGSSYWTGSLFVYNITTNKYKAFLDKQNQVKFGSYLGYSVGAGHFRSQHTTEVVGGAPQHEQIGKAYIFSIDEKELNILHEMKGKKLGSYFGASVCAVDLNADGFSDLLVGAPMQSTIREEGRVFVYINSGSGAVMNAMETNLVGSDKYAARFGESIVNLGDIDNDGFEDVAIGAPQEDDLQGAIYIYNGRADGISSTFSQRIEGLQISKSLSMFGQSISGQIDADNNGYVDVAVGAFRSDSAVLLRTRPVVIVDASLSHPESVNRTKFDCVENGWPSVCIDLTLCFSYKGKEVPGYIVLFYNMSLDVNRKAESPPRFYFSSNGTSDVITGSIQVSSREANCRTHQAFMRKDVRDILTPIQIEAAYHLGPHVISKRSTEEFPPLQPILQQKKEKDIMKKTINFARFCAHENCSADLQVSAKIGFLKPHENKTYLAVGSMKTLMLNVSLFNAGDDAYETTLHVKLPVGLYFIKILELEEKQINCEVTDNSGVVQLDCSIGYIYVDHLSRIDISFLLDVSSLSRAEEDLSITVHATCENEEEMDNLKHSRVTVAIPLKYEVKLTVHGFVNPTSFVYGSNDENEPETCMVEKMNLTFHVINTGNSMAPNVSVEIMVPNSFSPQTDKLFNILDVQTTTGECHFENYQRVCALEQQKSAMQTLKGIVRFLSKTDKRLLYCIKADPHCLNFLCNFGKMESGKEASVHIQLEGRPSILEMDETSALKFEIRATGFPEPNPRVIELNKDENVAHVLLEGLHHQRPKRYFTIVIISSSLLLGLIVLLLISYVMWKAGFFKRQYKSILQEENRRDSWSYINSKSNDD
The nature of assay [8]: superoxide lowering in aged yeast cells, pilot screen, validation compound set (AID 2706;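 active = superoxide response below 65% of plate, a cut near 3 SD across the whole screen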;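 also: yeast exposed to compound for one week at 30 degrees C before staining; 100% = mean of all compound wells on the same plate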). The conditions noted are these: S. cerevisiae aging, superoxide DHE fluorescence; at 10 µM; stronger effect = lower value.
The target in assay [9] is Beta-adrenergic receptor kinase 1 (Homo sapiens) (UniProt P25098). In words: GRK2 binders displacing RNA aptamer, biochemical, validation, human GRK2, bead flow cytometry (AID 488806;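 active = aptamer binding inhibition above 30%, about 3 SD of noise from non-fluorescent compounds; inactive = inhibition at or below 30%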). The conditions noted are these: bead-bound GRK2, FAM-aptamer displacement, at 10 µM, stronger effect = higher value.
Sequence of Beta-adrenergic receptor kinase 1 (Homo sapiens) (P25098 whole entry, looked up): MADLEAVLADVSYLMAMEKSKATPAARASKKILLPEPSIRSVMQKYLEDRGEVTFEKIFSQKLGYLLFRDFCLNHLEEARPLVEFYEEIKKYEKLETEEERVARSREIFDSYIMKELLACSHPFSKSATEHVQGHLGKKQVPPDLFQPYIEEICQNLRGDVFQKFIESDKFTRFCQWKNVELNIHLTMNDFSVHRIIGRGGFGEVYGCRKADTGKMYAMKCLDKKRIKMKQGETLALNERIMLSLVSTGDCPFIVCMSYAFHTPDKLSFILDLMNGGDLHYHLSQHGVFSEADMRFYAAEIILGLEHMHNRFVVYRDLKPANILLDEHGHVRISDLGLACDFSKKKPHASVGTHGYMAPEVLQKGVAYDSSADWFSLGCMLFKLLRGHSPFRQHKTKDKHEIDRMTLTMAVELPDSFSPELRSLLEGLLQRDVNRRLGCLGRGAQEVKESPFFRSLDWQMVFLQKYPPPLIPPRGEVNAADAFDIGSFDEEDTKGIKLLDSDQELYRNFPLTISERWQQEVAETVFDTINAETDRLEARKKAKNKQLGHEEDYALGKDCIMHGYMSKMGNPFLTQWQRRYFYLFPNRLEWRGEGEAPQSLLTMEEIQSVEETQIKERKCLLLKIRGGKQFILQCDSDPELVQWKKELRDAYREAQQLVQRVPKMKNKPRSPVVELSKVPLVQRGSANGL
Assay [10] deals with Beta-2 adrenergic receptor (Homo sapiens) (UniProt P07550). In words: beta2AR agonists driving receptor internalization, pilot screen, cell-based, FAP fluorogen, flow cytometry, validation set (AID 504459;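 active = percent response above 42, roughly 3 SD of non-fluorescent test compounds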;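 also: agonist-driven loss of surface beta2AR via internalization measured by FAP dye flow cytometry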). The conditions noted are these: Am2.2-beta2AR cells, FAP surface receptor flow cytometry; at 10 µM; stronger effect = higher value.
Sequence of Beta-2 adrenergic receptor (Homo sapiens) (P07550 whole entry, looked up): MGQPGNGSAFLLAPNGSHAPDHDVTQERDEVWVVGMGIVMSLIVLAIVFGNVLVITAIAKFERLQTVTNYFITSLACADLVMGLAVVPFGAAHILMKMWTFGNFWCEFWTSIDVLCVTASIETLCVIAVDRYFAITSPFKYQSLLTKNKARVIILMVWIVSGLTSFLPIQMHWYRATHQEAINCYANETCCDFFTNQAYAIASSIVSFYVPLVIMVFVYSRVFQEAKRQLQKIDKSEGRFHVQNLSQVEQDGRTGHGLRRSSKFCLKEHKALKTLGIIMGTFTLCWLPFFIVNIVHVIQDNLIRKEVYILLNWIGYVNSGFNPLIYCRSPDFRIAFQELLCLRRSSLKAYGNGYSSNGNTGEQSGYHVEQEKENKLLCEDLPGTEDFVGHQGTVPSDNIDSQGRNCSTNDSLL
For assay [11], the target named is AP-2 complex subunit beta (Homo sapiens) (UniProt P63010). The experiment in a line: inhibitors of arrestin peptide binding to AP2, pilot screen, biochemical, validation set, GST-AP2 beads, flow cytometry (AID 504541;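 active = inhibition above 54%, about 3 SD of non-fluorescent compounds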;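 also: AP2 carries R879A mutation and is captured from E. coli lysate; bead-bound FITC arrestin peptide fluorescence measuring arrestin peptide binding to AP2; 0% = DMSO wells and 100% = excess unlabeled arrestin peptide control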). To be noted: FITC arrestin peptide, at 10 µM, stronger effect = higher value, AP2 beta2 appendage fragment, R879A mutant.
Sequence of AP-2 complex subunit beta (Homo sapiens) (P63010 whole entry, looked up, the tested form may be a part, one chain of several): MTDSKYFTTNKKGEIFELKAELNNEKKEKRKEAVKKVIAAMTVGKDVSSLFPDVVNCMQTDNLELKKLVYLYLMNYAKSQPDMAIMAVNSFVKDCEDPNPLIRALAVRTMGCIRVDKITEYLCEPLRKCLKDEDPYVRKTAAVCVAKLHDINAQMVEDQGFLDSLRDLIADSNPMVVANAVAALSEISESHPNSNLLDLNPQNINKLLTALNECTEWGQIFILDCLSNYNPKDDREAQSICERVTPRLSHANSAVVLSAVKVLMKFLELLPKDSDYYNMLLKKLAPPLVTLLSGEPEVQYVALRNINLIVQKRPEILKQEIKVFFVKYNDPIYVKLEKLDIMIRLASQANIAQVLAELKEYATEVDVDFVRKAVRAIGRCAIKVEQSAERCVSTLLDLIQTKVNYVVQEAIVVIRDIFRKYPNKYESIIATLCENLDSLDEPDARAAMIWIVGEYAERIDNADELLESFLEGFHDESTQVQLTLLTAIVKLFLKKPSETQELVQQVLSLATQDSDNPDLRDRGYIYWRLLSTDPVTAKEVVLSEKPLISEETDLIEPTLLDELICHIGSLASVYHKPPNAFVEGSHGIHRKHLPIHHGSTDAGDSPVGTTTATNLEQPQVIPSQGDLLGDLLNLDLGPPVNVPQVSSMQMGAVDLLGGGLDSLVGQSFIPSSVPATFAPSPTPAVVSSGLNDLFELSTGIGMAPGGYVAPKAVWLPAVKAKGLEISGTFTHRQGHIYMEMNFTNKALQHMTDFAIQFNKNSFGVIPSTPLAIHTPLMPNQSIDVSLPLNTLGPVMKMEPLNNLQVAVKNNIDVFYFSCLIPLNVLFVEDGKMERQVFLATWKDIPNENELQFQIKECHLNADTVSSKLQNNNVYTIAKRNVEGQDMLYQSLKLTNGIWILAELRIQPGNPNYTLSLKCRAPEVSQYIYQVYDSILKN
Assay [12] is described as follows: yeast V-ATPase proton transport modulators, S. cerevisiae, pHLuorin, HTS validation (AID 504600; in the data active = response above about 15%;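 also: plate controls were DMSO for no effect and reference compound for full effect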). To be noted: S. cerevisiae pHLuorin cytosolic pH, at 10 µM, stronger effect = higher value.
The test system of assay [13] is anti-desmoglein-3 scFv antibody binding to human DSG3. The experiment in a line: inhibitors of anti-DSG3 scFv binding to DSG3, pilot screen, biochemical, validation compound set, bead-based, flow cytometry (AID 588368).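 Also: signal is the median channel fluorescence of bead-bound GFP antibody.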 To be noted: Protein G beads, DSG3-Fc, scFv-GFP binding, at 10 µM, stronger effect = lower value.
Assay [14] is described as follows: inhibitors of fungal efflux pumps CDR1, CDR2, MDR1, pilot screen, validation compound set, multiplex, phenotypic (AID 588506;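 active = efflux inhibition above 0.42, the validation set average plus 4 SD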;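 also: Nile Red retained in cells so higher fluorescence means more efflux inhibition; 0 = negative control wells and 1 = enniatin B 25 µM full block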). To be noted: S. cerevisiae pump-expressing triplex, Nile Red efflux flow cytometry; at 10 µM; stronger effect = higher value; the pumps come from Candida albicans.
Assay [15] addresses ATP-binding cassette sub-family B member 6 (Homo sapiens) (UniProt Q9NP58). In words: ABCB6 transporter inhibitors, pilot screen, K562-ABCB6 cells, flow cytometry, validation set (AID 588550;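 active = inhibition above the screen-wide mean plus 3 SD, about 51%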;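 also: 0% = DMSO wells and 100% = benzethonium chloride 70 µM positive control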). The conditions noted are these: K562-ABCB6 porphyrin accumulation, 1 h, at 10 µM, stronger effect = higher value.
Assay [16] is described as follows: promoters of myeloid differentiation in arrested cells, primary screen, cell-based, GFP/MAC1 double positive, flow cytometry, validation set (AID 588685;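 active = differentiation response of at least 50%, scaled between solvent and reference control, from cells with both markers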;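 also: compound exposure lasts four days before antibody staining and flow analysis; 0% = DMSO wells and 100% = 5 µM fulvestrant positive control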). To be noted: ER-HoxA9 marrow cells, stronger effect = higher value, normalized: vehicle 0, fulvestrant 100.

Inconclusive results are not listed. Active and inactive are the calls of the source.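 The calls were made as follows, unless noted: active = binding below the plate cutoff, the plate median minus 3 SD, with a reading above zero; inconclusive = below the plate cutoff but reading exactly zero; inactive = the rest.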

Sequence of ATP-binding cassette sub-family B member 6 (Homo sapiens) (Q9NP58 whole entry, looked up): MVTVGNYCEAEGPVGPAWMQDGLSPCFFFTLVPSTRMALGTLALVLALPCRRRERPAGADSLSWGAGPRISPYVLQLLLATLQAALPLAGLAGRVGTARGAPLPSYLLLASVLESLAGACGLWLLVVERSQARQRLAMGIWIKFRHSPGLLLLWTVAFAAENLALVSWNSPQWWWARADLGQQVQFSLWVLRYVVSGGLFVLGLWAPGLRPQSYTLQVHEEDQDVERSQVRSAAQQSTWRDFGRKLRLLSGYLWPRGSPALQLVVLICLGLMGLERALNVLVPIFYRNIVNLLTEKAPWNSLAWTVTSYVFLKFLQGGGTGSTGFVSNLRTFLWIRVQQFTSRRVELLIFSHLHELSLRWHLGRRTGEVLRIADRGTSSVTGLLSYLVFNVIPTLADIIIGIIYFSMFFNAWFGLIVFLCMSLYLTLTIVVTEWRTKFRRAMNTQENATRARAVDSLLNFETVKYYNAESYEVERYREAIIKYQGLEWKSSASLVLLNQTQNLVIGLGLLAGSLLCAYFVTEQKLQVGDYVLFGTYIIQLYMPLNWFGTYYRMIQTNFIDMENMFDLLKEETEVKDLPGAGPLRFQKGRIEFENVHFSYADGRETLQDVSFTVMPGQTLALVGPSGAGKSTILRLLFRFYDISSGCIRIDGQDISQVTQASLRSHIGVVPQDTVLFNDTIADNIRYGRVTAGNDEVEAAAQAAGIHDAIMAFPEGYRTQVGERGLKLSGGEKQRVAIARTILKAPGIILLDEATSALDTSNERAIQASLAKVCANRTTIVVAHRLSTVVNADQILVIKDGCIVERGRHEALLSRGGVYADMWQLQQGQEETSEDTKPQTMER

By inhibition is commonly meant the change of the read-out against control, counted positive when it falls. Take `Cc1ncoc1C(=O)N1CCCC(C(=O)c2ccc(-c3ccccc3)c(F)c2)C1` (stereo not given): the percent of DMSO control GFP in [1] is 102% (inactive). Moreover, the GFP response vs DMSO in assay [2] was 121% (inactive); in assay [4] it was 76.5% (inactive). In addition, the percent response of DMSO control in assay [3] is 112% (inactive). The GFP response, % of DMSO in [5] was 94% (inactive). The same compound came in with a double positive events in assay [6] of 49.9%. Also, the vesicle binding response in [6] is 220% (inactive). Further, the inhibition in assay [7] was -3.24% (inactive); in [11] it was 4.25% (inactive); in [15], 12% (inactive). In addition, the superoxide response (% of plate) in assay [8] was 110% (inactive). Further, in assay [9], the aptamer binding inhibition was 8% (inactive). The response in [10] was -19.4% (inactive); in [12], -6.69% (inactive). Also, the binding (% of control) in assay [13] was 101% (inactive). In assay [14], the efflux inhibition (fraction of control) is 0.01 (inactive). For the same compound, the differentiation response in assay [16] was 0.82% (inactive).
As for `c1ccc(-c2ccc(C(c3ccccc3)n3ccnc3)cc2)cc1` (stereo not given), the percent of DMSO control GFP in assay [1] was 99.8% (inactive). Moreover, the values for the GFP response vs DMSO in assay [2] and in assay [4] were 104% (inactive) and 115% (inactive), respectively. Moreover, the percent response of DMSO control in assay [3] was 101% (inactive). In addition, the GFP response, % of DMSO in assay [5] is 111% (inactive). In addition, the double positive events in assay [6] worked out at 66.2%. The vesicle binding response in assay [6] is 187% (inactive). For the same compound, the figures for the inhibition in assay [7], in assay [11] and in assay [15] were 8.25% (inactive), -14.1% (inactive) and 0% (inactive), respectively. In assay [8], the superoxide response (% of plate) was 209% (inactive). Also, the aptamer binding inhibition in [9] was 7% (inactive). Further, the response in assay [10] is 0.23% (inactive); in [12], 15.5% (active). For the same compound, the binding (% of control) in assay [13] was 101% (inactive). In assay [14], the efflux inhibition (fraction of control) was -0.04 (inactive). Also, in [16], the differentiation response was -2.03% (inactive).
For the compound `CC(=O)OC(C)C[N+](C)(C)C` (stereo not given), the percent of DMSO control GFP in [1] was 103% (inactive). The GFP response vs DMSO is 102% (inactive) in [2] and 115% (inactive) in assay [4]. The percent response of DMSO control in [3] is 96.4% (inactive). Moreover, in assay [5], the GFP response, % of DMSO was 124% (inactive). The double positive events in assay [6] is 65.5%. The vesicle binding response in assay [6] was 191% (inactive). Also, the inhibition is -7.08% (inactive) in assay [7], -17.2% (inactive) in assay [11] and 6% (inactive) in assay [15]. Also, in assay [8], the superoxide response (% of plate) is 86.6% (inactive). In [9], the aptamer binding inhibition was 5% (inactive). For the same compound, the results for the response in assay [10] and in assay [12] were -16.2% (inactive) and 0.37% (inactive), respectively. Moreover, in assay [13], the binding (% of control) is 107% (inactive). Further, the efflux inhibition (fraction of control) in assay [14] was 0 (inactive). For the same compound, the differentiation response in assay [16] is 6.83% (inactive).
For the compound `Fc1ccc(NC(=S)Nc2ccccc2Cl)cc1`, the percent of DMSO control GFP in assay [1] was 91.1% (inactive). Further, the GFP response vs DMSO was 133% (inactive) in assay [2] and 78.7% (inactive) in assay [4]. The percent response of DMSO control in assay [3] is 106% (inactive). For the same compound, the GFP response, % of DMSO in assay [5] is 93.1% (inactive). This compound also came in with a double positive events in assay [6] of 63.7%. Besides, in [6], the vesicle binding response is 235% (inactive). Moreover, the values for the inhibition in assay [7], in assay [11] and in assay [15] were 20% (inactive), 10.1% (inactive) and 12% (inactive), respectively. In addition, the superoxide response (% of plate) in assay [8] was 91.9% (inactive). The aptamer binding inhibition in assay [9] was 3% (inactive). Further, the response in assay [10] was -6.11% (inactive); in assay [12], 0.15% (inactive). Also, the binding (% of control) in assay [13] was 102% (inactive). For the same compound, the efflux inhibition (fraction of control) in assay [14] was 0.37 (inactive). For the same compound, the differentiation response in assay [16] is -1.64% (inactive).
Regarding `COc1cc(CNCCc2c[nH]c3ccccc23)cc(Cl)c1OCC(N)=O`, in [1], the percent of DMSO control GFP was 107% (inactive). The GFP response vs DMSO in assay [2] was 97.4% (inactive); in assay [4], 94% (inactive). Besides, the percent response of DMSO control in assay [3] was 102% (inactive). Moreover, the GFP response, % of DMSO in assay [5] is 97.2% (inactive). Further, the double positive events in assay [6] was determined as 66.2%. The vesicle binding response in assay [6] was 340% (inactive). Besides, the inhibition in [7] is -7.25% (inactive); in assay [11] it was -2.94% (inactive); in assay [15], 0% (inactive). The superoxide response (% of plate) in assay [8] is 102% (inactive). Moreover, the aptamer binding inhibition in assay [9] was -6% (inactive). In addition, the response in assay [10] is 14.8% (inactive); in assay [12] it was 1.24% (inactive). Further, in assay [13], the binding (% of control) was 99.9% (inactive). Also, in assay [14], the efflux inhibition (fraction of control) was 0.3 (inactive). The differentiation response in [16] is -10.4% (inactive).
